Assay results taken from the supplement of paper PMC13380429.

Tested on: Vero E6 infected with SARS-CoV-2
Experiment: inhibition of SARS-CoV-2 cytopathic effect; higher = more antiviral protection, active = above 15
Details: 48 h

Measured: inhibition of SARS-CoV-2 cytopathic effect

CC#C[C@@H](CC(=O)O)c1ccc(OCc2cccc(-c3ccc(C(F)(F)F)cc3)c2)cc1
inactive: 1 nM -0.29% | 8.33 nM 1.42% | 100 nM -0.33% | 833.33 nM 2.32% | 10000 nM 4.27%

COC(=O)c1cc(OC)c2c(c1-c1c(CO)cc(OC)c3c1OCO3)OCO2 [bicyclol]
inactive: 1 nM -2.07% | 8.33 nM 1.38% | 100 nM -0.88% | 833.33 nM -0.4% | 10000 nM -3.03%

CCOc1cc(C(C)(C)C)ccc1C1=N[C@@](C)(c2ccc(Cl)cc2)[C@@](C)(c2ccc(Cl)cc2)N1C(=O)N1CCN(CCCS(C)(=O)=O)CC1
inactive: 1 nM -1.23% | 8.33 nM -0.35% | 100 nM 1.86% | 833.33 nM 1.64% | 10000 nM 5.99%

Cc1ccccc1N1CCN(CCc2nnc3n2CCCC3)CC1 [dapiprazole]
inactive: 1 nM -2.9% | 8.33 nM -2.22% | 100 nM 0.65% | 833.33 nM -0.37% | 10000 nM 0.44%

Cn1nnc2c(C(N)=O)ncn2c1=O [temozolomide]
inactive: 1 nM 0.73% | 8.33 nM -1.46% | 100 nM -0.92% | 833.33 nM -0.44% | 10000 nM -1.79%

Cc1ccc(OCCSc2ncccn2)c(Br)c1
inactive: 1 nM -2.86% | 8.33 nM -1.79% | 100 nM -1.08% | 833.33 nM -4.19% | 10000 nM -1.49%

CC(C)c1ccc(NC(=O)Cn2cnc3c2c(=O)n(C)c(=O)n3C)cc1
inactive: 1 nM -0.13% | 8.33 nM 1.6% | 100 nM 1.39% | 833.33 nM 2.45% | 10000 nM 3.83%
